The values that follow come from publication PMC6451091, “NextPBM: a platform to study cell-specific transcription factor binding and cooperativity”.

Whole data set: some 3,700 sequences, median “z-score” near 4, cut for the highest 2% near 8.4. The entries come from a sample that favours the highest values as a whole.

Test [1] deals with PU.1 (IVT) (UniProt P17947 1-270). As to the kind of experiment: protein-binding microarray (PBM); 20 mM HEPES pH 7.9, 100 mM NaCl, 1 mM DTT, 0.2 mg/mL BSA, 0.02% Triton X-100, 2% milk, 0.4 mg/mL salmon testes DNA; 1 h; temperature not stated; high values mean tight binding. The following applies: dsDNA, one strand shown. Put shortly:
(§1)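 Custom double-stranded DNA microarrays bearing 20-bp genomic sites and single-nucleotide variants (10 probes per site, 5 per orientation) were incubated for 1 h with full-length untagged PU.1 made by coupled human in vitro transcription/translation, in HEPES pH 7.9 with 100 mM NaCl, 2% milk and salmon testes DNA. Anti-PU.1 and a fluorescent secondary antibody detected the bound protein. Each binding value is a z-score from scanned fluorescence after linear-regression normalisation.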

For test [2] the target is unchanged. The description is as above. To be noted: dsDNA, one strand shown. Put shortly: as §1
The source holds these as a separate data set.

In test [1], “GCCTAGCACAGAAAGAGGAAGACTAGTGTGTGCTAGGTCTTGATTCGCTTGACGCTGCTG” returned a binding signal of 3.78 z-score. In test [2], “GCCTAGCACAGAAAGAGGAAGTGTTTATAGTGCTAGGTCTTGATTCGCTTGACGCTGCTG” gave a binding signal of 8.43 z-score. On the same count and under the same terms, to “GCCTAGCACAGAAAGAGGAAGTGACTCAGGTGCTAGGTCTTGATTCGCTTGACGCTGCTG” belongs 8.06 z-score; to “GCCTAGCACAGAAAGAGGAAGTGAAGCTAGTGCTAGGTCTTGATTCGCTTGACGCTGCTG”, 8.64 z-score. The same measure, in the same setting: to “GCCTAGCACAGAAAGAGGAAGTGATGTTAGTGCTAGGTCTTGATTCGCTTGACGCTGCTG” belongs 8.46 z-score. On the same count and under the same terms, to “GCCTAGCACAGAAAGAGGAAGAGAAACTAGTGCTAGGTCTTGATTCGCTTGACGCTGCTG” belongs 4.62 z-score.

Turning to “GCCTAGCACAGAAAGAGGAAGTGATTGAAGTGCTAGGTCTTGATTCGCTTGACGCTGCTG”, the binding signal in test [2] is 8.32 z-score. As to “GCCTAGCACAGAAGAAGGAAGTGAAAGAAGTGCTAGGTCTTGATTCGCTTGACGCTGCTG”, the binding signal in test [1] was 4.5 z-score. “GCCTAGCACAGAAAGAGGAAGTGGGTGTTGTGCTAGGTCTTGATTCGCTTGACGCTGCTG”: in test [2], the binding signal worked out at 8 z-score. Same read-out and setting: in the case of “GCCTAGCACTCCAGGAGGAACTGAAAGCTGTGCTAGGTCTTGATTCGCTTGACGCTGCTG” it was 1.74 z-score. As to “GCCTAGCACAAAAAGAGGAAATGATTTACGTGCTAGGTCTTGATTCGCTTGACGCTGCTG”, in test [2], the binding signal stood at 6.97 z-score. In test [1], “GCCTAGCACGAAAACAGGAACTGCAAATAGTGCTAGGTCTTGATTCGCTTGACGCTGCTG” came in with a binding signal of 6 z-score. Take “GCCTAGCACAAAAAGAGGAAGAGAAACTAGTGCTAGGTCTTGATTCGCTTGACGCTGCTG”: the binding signal in test [2] was determined as 5.79 z-score. Same read-out and setting: in the case of “GCCTAGCACAAAAACAGGAAGTCAAAGGAGTGCTAGGTCTTGATTCGCTTGACGCTGCTG” it was 7.11 z-score; in that of “GCCTAGCACGAAAAGAGGAAGTCAAACGAGTGCTAGGTCTTGATTCGCTTGACGCTGCTG”, 8.02 z-score. On the same count and under the same terms, to “GCCTAGCACAAAAAGAGGAAGGGAAACTAGTGCTAGGTCTTGATTCGCTTGACGCTGCTG” belongs 5.12 z-score; to “GCCTAGCACAAAAAGAGGAAGTCAAACTAGTGCTAGGTCTTGATTCGCTTGACGCTGCTG”, 8.48 z-score; to “GCCTAGCACGAAAAGAGGAAGTCAAACTAGTGCTAGGTCTTGATTCGCTTGACGCTGCTG”, 8.35 z-score. Consider “GCCTAGCACAGAAAGAGGAAGTCAAAACAGTGCTAGGTCTTGATTCGCTTGACGCTGCTG”, for which, in test [2], the binding signal was 7.68 z-score. Still for that read-out and setting: to “GCCTAGCACGGAAAGAGGAAGTCAAACTAGTGCTAGGTCTTGATTCGCTTGACGCTGCTG” belongs 7.68 z-score; to “GCCTAGCACAAAAAGAGGAAGTCAAACAAGTGCTAGGTCTTGATTCGCTTGACGCTGCTG”, 8.71 z-score.

The sequence “GCCTAGCACAAAAAAAGGAAGTCCTTGTGGTGCTAGGTCTTGATTCGCTTGACGCTGCTG” displayed a binding signal in test [1] of 6.48 z-score.

On to “GCCTAGCACTTGGTCAGGAAGTGAAACTGGTGCTAGGTCTTGATTCGCTTGACGCTGCTG”, for which the binding signal in test [1] amounted to 1.38 z-score. In turn, “GCCTAGCACAGAAAGAGGAAGTCACAAGGGTGCTAGGTCTTGATTCGCTTGACGCTGCTG” showed a binding signal in test [2] of 7.68 z-score. As to “GCCTAGCACGAAAGAGGGAAGTGAAAGTCGTGCTAGGTCTTGATTCGCTTGACGCTGCTG”, the binding signal in test [1] was 5.25 z-score.

In the case of “GCCTAGCACGATATGAGGAACTGAAAGCTGTGCTAGGTCTTGATTCGCTTGACGCTGCTG”, in test [1], the binding signal stood at 4.06 z-score. Same read-out and setting: to “GCCTAGCACAATAAAGGGAAGTGACTGCTGTGCTAGGTCTTGATTCGCTTGACGCTGCTG” belongs 5.43 z-score. In test [2], “GCCTAGCACAAAAAAAGGAACGGGCTAGAGTGCTAGGTCTTGATTCGCTTGACGCTGCTG” showed a binding signal of 1.48 z-score. In test [1], “GCCTAGCACAAAAAGAGGAAATGAAAAGAGTGCTAGGTCTTGATTCGCTTGACGCTGCTG” had a binding signal of 6.67 z-score. The same measure, in the same setting: to “GCCTAGCACAGAAAGAGGAACTGACTGACGTGCTAGGTCTTGATTCGCTTGACGCTGCTG” belongs 6.61 z-score; to “GCCTAGCACTGAAAAGGGAAGTGAGGAAGGTGCTAGGTCTTGATTCGCTTGACGCTGCTG”, 5.34 z-score. Turning to “GCCTAGCACGAGAAGAGGAAGTAGAACAAGTGCTAGGTCTTGATTCGCTTGACGCTGCTG”, the binding signal in test [1] stood at 6.62 z-score.

As to “GCCTAGCACAAAAAGAGGAAGTAGAGAACGTGCTAGGTCTTGATTCGCTTGACGCTGCTG”, the binding signal in test [2] came to 8.97 z-score. Turning to “GCCTAGCACAAAAAAAGGAAGTGGTAAACGTGCTAGGTCTTGATTCGCTTGACGCTGCTG”, the binding signal in test [1] worked out at 6.51 z-score. On the same count and under the same terms, in the case of “GCCTAGCACACGAAGAGGAAGTAAAAGGCGTGCTAGGTCTTGATTCGCTTGACGCTGCTG” it was 6.54 z-score.

For “GCCTAGCACAAAAAGAGGAAGGGAGTAGAGTGCTAGGTCTTGATTCGCTTGACGCTGCTG”, in test [1], the binding signal amounted to 4.77 z-score. Turning to “GCCTAGCACAAAAAGAGGAAGTAAAAGACGTGCTAGGTCTTGATTCGCTTGACGCTGCTG”, the binding signal in test [2] is 8.93 z-score. In turn, “GCCTAGCACCGAAAGGGGATGTGCTAAACGTGCTAGGTCTTGATTCGCTTGACGCTGCTG” showed a binding signal in test [1] of 1.8 z-score. The same measure, in the same setting: to “GCCTAGCACTATATAGGGAAGTGGGATTCGTGCTAGGTCTTGATTCGCTTGACGCTGCTG” belongs 4.85 z-score. On to “GCCTAGCACTAAATGAGGAAGTGACAGCTGTGCTAGGTCTTGATTCGCTTGACGCTGCTG”, for which, in test [2], the binding signal turned out to be 7.57 z-score. The same measure, in the same setting: in the case of “GCCTAGCACAATGGCAGGAAGTGAAATCAGTGCTAGGTCTTGATTCGCTTGACGCTGCTG” it was 2.15 z-score.
